According to PubChem BioAssay (EPA / NIEHS):
Where “and” joins values, the source holds several entries; their conditions need not be identical. Identical values can stand only once. Where a structure was tested more than once in an assay, its records may differ in their call. Calls of active or inactive are those of the source. How the source made its calls: active means hit-call score of the fitted dose curve at least 0.9, where 1 is the maximum; inactive means score below 0.9.

Columns and labels:
[1] = ATG_PBREM_CIS: Attagene CIS-FACTORIAL HepG2 Assay for human Phenobarbital-responsive Enhancer Module (PBREM) (AID 2282955); details: HepG2 PBREM cis-reporter, Attagene multiplexed transcription; actives raise or lower the signal
Outline: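 HepG2, transient MRTU transfection, 24 h dosing; RNA → oligo(dT) RT → PCR → 6-FAM extension → HpaI → CE. Bidirectional fit vs DMSO.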

[2] = molecular target: Paired box protein Pax-6 (Homo sapiens) (UniProt P26367); test: ATG_Pax6_CIS: Attagene CIS-FACTORIAL HepG2 Assay for human Paired Box 6 (PAX6) (AID 2282956); details: HepG2 CIS-FACTORIAL PAX6 reporter transcription, RNA readout; actives raise or lower the signal
Paired box protein Pax-6 (Homo sapiens), sequence (P26367 whole entry, looked up): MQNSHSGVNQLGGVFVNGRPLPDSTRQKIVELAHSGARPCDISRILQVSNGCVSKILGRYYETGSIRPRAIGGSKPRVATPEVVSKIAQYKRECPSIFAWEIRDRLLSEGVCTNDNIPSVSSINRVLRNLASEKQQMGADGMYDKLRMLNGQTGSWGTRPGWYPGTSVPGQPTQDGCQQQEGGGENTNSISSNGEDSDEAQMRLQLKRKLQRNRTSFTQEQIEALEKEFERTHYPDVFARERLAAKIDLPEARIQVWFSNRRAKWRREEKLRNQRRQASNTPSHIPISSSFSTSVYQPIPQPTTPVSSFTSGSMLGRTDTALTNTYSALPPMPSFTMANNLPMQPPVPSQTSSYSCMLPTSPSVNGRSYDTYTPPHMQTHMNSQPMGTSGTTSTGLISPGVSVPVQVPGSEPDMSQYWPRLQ
Outline: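 HepG2 cells transiently transfected with multiplexed cis-promoter reporter units (endogenous TF activity) were dosed for 24 h. Reporter mRNA was quantified by RT-PCR, 6-FAM labeling, HpaI digestion and capillary electrophoresis; bidirectional fitting versus DMSO baseline.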

[3] = ATG_PXRE_CIS: Attagene CIS-FACTORIAL HepG2 Assay for human Pregnane X Receptor Element (PXRE) (AID 2282957); details: HepG2 Attagene CIS-FACTORIAL PXRE reporter, mRNA; actives raise or lower the signal
Outline: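 HepG2 cells transiently transfected with cis-regulated multiple reporter transcription units; endogenous factor activity measured as reporter mRNA 24 h after dosing. RT-PCR, fluorescent primer extension, HpaI digestion, capillary electrophoresis; bidirectional fit versus DMSO baseline.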

[4] = ATG_PPRE_CIS: Attagene CIS-FACTORIAL HepG2 Assay for human Peroxisome Proliferator-activated Response Element (PPRE) (AID 2282958); details: HepG2 PPRE cis-element reporter, Attagene transcription factor profiling; actives raise or lower the signal
Outline: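 Transcript-level reporter induction in transfected HepG2 cells after 24 h chemical exposure, quantified by fluorescence from RT-PCR products separated by capillary electrophoresis.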

[5] = ATG_RORE_CIS: Attagene CIS-FACTORIAL HepG2 Assay for human RAR-related Orphan Receptor Element (RORE) (AID 2282959); details: HepG2 Attagene cis-factorial RORE reporter, mRNA; actives raise or lower the signal
Outline: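 Multiplexed reporter assay measuring mRNA induction from a cis promoter element in transiently transfected HepG2 cells after 24 h treatment. Detection via RT-PCR and capillary electrophoresis fluorescence; DMSO serves as baseline.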

[6] = ATG_Sox_CIS: Attagene CIS-FACTORIAL HepG2 Assay for human SRY-box transcription factor (SOX) (AID 2282960); details: HepG2 Attagene cis-factorial SOX reporter, mRNA; actives raise or lower the signal
Outline: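 Cells were transfected with reporter constructs under cis-regulatory promoters, then exposed to chemicals for 24 h. Reporter transcripts were quantified by fluorescence after RT-PCR and capillary electrophoresis; activity was fitted in both directions against DMSO.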

[7] = molecular target: Transcription factor Sp1 (Homo sapiens) (UniProt P08047); test: ATG_Sp1_CIS: Attagene CIS-FACTORIAL HepG2 Assay for human Specificity Protein 1 (Sp1) (AID 2282961); details: HepG2 Sp1 cis-reporter transcription, actives raise or lower the signal
Transcription factor Sp1 (Homo sapiens), sequence (P08047 whole entry, looked up): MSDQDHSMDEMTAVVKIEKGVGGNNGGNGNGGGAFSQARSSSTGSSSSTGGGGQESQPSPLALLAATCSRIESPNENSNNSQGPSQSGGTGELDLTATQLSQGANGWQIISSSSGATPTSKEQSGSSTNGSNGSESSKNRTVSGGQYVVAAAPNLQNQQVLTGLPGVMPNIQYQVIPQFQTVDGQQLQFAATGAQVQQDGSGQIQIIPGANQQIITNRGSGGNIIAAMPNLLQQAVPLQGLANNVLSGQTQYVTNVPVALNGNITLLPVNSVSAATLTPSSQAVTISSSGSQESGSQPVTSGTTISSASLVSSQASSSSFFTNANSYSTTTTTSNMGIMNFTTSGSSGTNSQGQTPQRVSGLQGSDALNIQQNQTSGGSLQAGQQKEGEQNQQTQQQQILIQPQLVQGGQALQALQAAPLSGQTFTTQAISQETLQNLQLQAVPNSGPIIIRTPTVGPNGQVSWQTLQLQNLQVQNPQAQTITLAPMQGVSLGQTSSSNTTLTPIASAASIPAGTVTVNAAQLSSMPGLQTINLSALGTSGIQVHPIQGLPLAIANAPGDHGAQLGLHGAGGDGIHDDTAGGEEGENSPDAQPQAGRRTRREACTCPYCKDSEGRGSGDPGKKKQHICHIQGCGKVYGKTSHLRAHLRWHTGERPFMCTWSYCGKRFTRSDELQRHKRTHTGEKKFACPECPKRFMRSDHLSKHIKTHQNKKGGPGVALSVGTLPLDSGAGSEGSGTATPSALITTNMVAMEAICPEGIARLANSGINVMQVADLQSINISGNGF
Outline: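 Measures mRNA induction of an Sp1-linked reporter in HepG2 cells 24 h post-dosing. Multiplexed reporters read by RT-PCR and capillary electrophoresis; DMSO serves as negative control and baseline.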

[8] = ATG_SREBP_CIS: Attagene CIS-FACTORIAL HepG2 Assay for human Sterol Regulatory Element Binding (SREBP) (AID 2282962); details: HepG2 Attagene cis-factorial SREBP reporter, mRNA; actives raise or lower the signal
Outline: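 HepG2 cells transiently transfected with multiplexed cis-element reporter units report endogenous transcription factor activity. After 24 h of chemical exposure, reporter mRNA was quantified by RT-PCR, 6-FAM labelling, HpaI digestion and capillary electrophoresis; bidirectional fits used DMSO as baseline.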

[9] = molecular target: Signal transducer and activator of transcription 3 (Homo sapiens) (UniProt P40763); test: ATG_STAT3_CIS: Attagene CIS-FACTORIAL HepG2 Assay for human Signal Transducer and Activator of Transcription 3 (STAT3) (AID 2282963); details: HepG2, Attagene cis-factorial STAT3 reporter transcription; actives raise or lower the signal
Signal transducer and activator of transcription 3 (Homo sapiens), sequence (P40763 whole entry, looked up): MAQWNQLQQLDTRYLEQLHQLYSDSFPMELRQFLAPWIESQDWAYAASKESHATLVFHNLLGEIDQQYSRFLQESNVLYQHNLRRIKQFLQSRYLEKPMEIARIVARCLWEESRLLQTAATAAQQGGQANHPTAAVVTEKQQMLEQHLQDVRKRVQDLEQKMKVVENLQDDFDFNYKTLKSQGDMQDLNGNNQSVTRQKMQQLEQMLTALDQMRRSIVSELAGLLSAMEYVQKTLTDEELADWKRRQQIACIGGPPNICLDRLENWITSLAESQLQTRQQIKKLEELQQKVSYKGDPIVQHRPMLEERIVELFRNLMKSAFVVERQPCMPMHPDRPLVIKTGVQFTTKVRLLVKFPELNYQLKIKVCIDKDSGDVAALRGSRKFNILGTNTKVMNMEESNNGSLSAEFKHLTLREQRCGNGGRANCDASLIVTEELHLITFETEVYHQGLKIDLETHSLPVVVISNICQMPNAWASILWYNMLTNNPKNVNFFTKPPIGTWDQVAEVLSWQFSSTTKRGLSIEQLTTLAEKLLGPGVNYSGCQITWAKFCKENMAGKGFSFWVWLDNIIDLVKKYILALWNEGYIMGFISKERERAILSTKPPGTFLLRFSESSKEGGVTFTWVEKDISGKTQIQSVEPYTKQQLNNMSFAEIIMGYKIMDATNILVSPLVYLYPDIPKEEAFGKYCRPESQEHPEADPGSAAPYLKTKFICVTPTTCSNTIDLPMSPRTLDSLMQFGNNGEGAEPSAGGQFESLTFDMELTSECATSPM
Outline: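 HepG2 cells transiently transfected with multiple cis-element-driven reporter units report endogenous transcription factor activity. After 24 h compound exposure, reporter mRNA is measured by RT-PCR, 6-FAM labelling, HpaI digestion and capillary electrophoresis. Fitted bidirectionally versus DMSO.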

[10] = ATG_TA_CIS: Attagene CIS-FACTORIAL HepG2 Assay for human TA Basal Promoter (AID 2282964); details: HepG2 Attagene CIS-factorial TA basal promoter reporter; actives raise or lower the signal
Outline: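 HepG2 cells transiently transfected with multiple reporter units under cis promoter elements, reporting endogenous transcription factor activity; this endpoint tracks the TA basal promoter as background control. Reporter mRNA after 24 h dosing measured by RT-PCR/capillary electrophoresis; bidirectional fits versus DMSO.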

| SMILES | outcome [1] | outcome [2] | AC50 [3] | outcome [4] | outcome [5] | outcome [6] | outcome [7] | outcome [8] | outcome [9] | outcome [3] | AC50 [4] | AC50 [7] | AC50 [8] | outcome [10] | AC50 [1] | AC50 [5] | AC50 [2] | AC50 [9] | AC50 [6] |
| --- | --- | --- | --- | --- | --- | --- | --- | --- | --- | --- | --- | --- | --- | --- | --- | --- | --- | --- | --- |
| C#C[C@]1(O)CC[C@H]2[C@@H]3CCC4=CC(=O)CC[C@@H]4[C@H]3CC[C@@]21C | inactive | inactive | 26.9 µM (active) [middle of 4 runs] | inactive | inactive | inactive | inactive | inactive | inactive | – | – | – | – | – | – | – | – | – | – |
| O=c1c(-c2ccc(O)cc2)coc2cc(O)ccc12 | inactive | inactive | – | inactive | inactive | inactive | inactive | inactive | – | inactive | 42 µM (active) and 52.3 µM (active) | 38.8 µM (active) | 47.5 µM (active) and 91.4 µM (active) | inactive | – | – | – | – | – |
| NC(=O)N1C(=O)C(C(=O)c2cc(Cl)cs2)c2cc(F)c(Cl)cc21 (stereo not given) | – | inactive | 4.07 µM (active) | inactive | – | inactive | inactive | – | – | – | – | – | 4.78 µM (active) | – | 11 µM (active) | 13.7 µM (active) | – | – | – |
| CCCOC(=O)c1ccc(O)cc1 | inactive | inactive | 34.2 µM (active) and 60 µM (active) | inactive | inactive | inactive | inactive | inactive | – | – | 77.5 µM (active) | – | 26.4 µM (active) | – | – | 128 µM (active) | 142 µM (active) | – | – |
| CCCCCCCCCCCCCC[N+](C)(C)C | inactive | inactive | – | inactive | inactive | inactive | inactive | – | inactive | inactive | – | – | 6.57 µM (active) and 2.76 µM (active) | – | – | – | – | 18.1 µM (active) | – |
| Cc1ccc(S(=O)(=O)O)c(C)c1 | inactive | inactive | 27.3 µM (active) | inactive | – | inactive | inactive | inactive | – | inactive | – | – | – | – | – | – | – | – | – |
| Nc1cccc2c(N)cccc12 | inactive | inactive | – | inactive | inactive | inactive | inactive | inactive | inactive | inactive | – | – | – | inactive | – | – | – | – | – |
| CCC(=C(c1ccc(O)cc1)c1ccc(OCCN(C)C)cc1)c1ccccc1 | inactive | inactive | 1.05 µM (active) [middle of 4 runs] | inactive | – | inactive | inactive | inactive | – | – | – | 13.4 µM (active) | 3.6 µM (active) | – | 7.1 µM (active) and 11.2 µM (active) | – | 7.1 µM (active) and 9.41 µM (active) | – | 7.1 µM (active) and 11.3 µM (active) |
| CC[C@H](C)[C@@H](C(=O)O)n1sc2ccccc2c1=O | inactive | inactive | – | inactive | inactive | inactive | inactive | inactive | inactive | inactive | – | – | – | – | – | – | – | – | – |
| CCc1nn(C2CCCCC2)c2cc(C3(C#N)CCC(C(=O)O)CC3)ccc12 (stereo not given) | inactive | – | – | – | – | inactive | inactive | – | – | inactive | 0.438 µM (active) | – | 65.5 µM (active) | – | – | 32.4 µM (active) | 100 µM (active) | – | – |
| CCCOc1sc(C(=O)N2CCC(c3cc(CN)ccc3F)CC2)c(C)c1Br | inactive | inactive | 2.09 µM (active) | inactive | inactive | inactive | inactive | – | – | – | – | – | 3.7 µM (active) | – | – | – | – | – | – |
| CCCCOCCO | inactive | inactive | – | inactive | inactive | inactive | inactive | inactive | inactive | inactive | – | – | – | inactive | – | – | – | – | – |
| O=C(O)Cc1cc(I)c(Oc2cc(I)c(O)c(I)c2)c(I)c1 | – | inactive | – | – | – | – | – | – | – | inactive | 4.68 µM (active) and 13.3 µM (active) | 31.3 µM (active) and 17 µM (active) | 4.05 µM (active) and 5.53 µM (active) | – | 113 µM (active) and 17.5 µM (active) | 53.6 µM (active) and 10.8 µM (active) | 67 µM (active) | – | 23.4 µM (active) and 18.1 µM (active) |
| CCCCC(CC)COC(=O)CCCCC(=O)OCC(CC)CCCC (stereo not given) | inactive | inactive | – | inactive | inactive | inactive | inactive | inactive | inactive | inactive | – | – | – | inactive | – | – | – | – | – |
| OCCC(F)(F)C(F)(F)C(F)(F)C(F)(F)C(F)(F)C(F)(F)F | inactive | inactive | – | inactive | inactive | inactive | inactive | inactive | – | inactive | – | – | 100 µM (active) | – | – | – | 176 µM (active) | – | – |
| COc1ccc([N+](=O)[O-])cc1N | inactive | inactive | – | inactive | inactive | inactive | inactive | inactive | inactive | inactive | – | – | – | inactive | – | – | – | – | – |
